ChEMBL document CHEMBL1157539, “Thousands of chemical starting points for antimalarial lead identification” (Nature, 2010)

Assays:
Type in all cases: functional
Plasmodium falciparum [1] = test: GSK_TCMDC: Inhibition of Plasmodium falciparum 3D7 in whole red blood cells, using parasite LDH activity as an index of growth. Test compounds present at 2uM
Plasmodium falciparum [2] = test: GSK_TCMDC: Inhibition of Plasmodium falciparum Dd2 in whole red blood cells, using parasite LDH activity as an index of growth. Test compounds present at 2uM
HepG2 = test: GSK_TCMDC: Percent inhibition of human HepG2 cell line. Test compounds present at 10uM.

| Compound | Inhibition (Plasmodium falciparum [1]) | Inhibition (Plasmodium falciparum [2]) | Inhibition (HepG2) |
| --- | --- | --- | --- |
| CCNc1cc(C(=O)N[C@@H](Cc2ccccc2)[C@H](O)CNC2(CCC(C)C)CC2)cc(N2CCCCS2(=O)=O)c1.Cl | 90% | 52% | 6% |
| OCc1ccc(-c2cncc(Nc3ccc(F)c(Cl)c3)c2)cc1 | 92% | 99% | 2% |
| Cc1ccc(NC(=O)Cc2noc(CC3CCCN3C(=O)N[C@@H](C)c3ccccc3)n2)cc1 (stereo partly specified) | 95% | 90% | 1% |
| CNC(=O)c1cc(S(=O)(=O)N2CCN(c3ccccn3)CC2)cs1 | 99% | 100% | 0% |
| CCCN(Cc1ccc(C)cc1)Cc1cc(=O)c2cc(Cl)ccc2[nH]1 | 86% | 91% | 51% |
| NC(=O)Nc1ccc2c(Nc3ccc(OCc4ccccc4)cc3)ncnc2c1 | 84% | 20% | 0% |
| CC(C)c1ccc(CN2CCC(CNC(=O)c3cc(-c4cccc(F)c4)cs3)C2)cc1.O=C(O)C(F)(F)F (stereo unspecified) | 100% | 46% | 59% |
| CCOc1ccc2c(=NN=Cc3ccc(F)cc3)cc(C)[nH]c2c1 | 100% | 99% | 22% |
| Cc1cccc(-c2nc(Nc3ccncc3)c3ccc([N+](=O)[O-])cc3n2)n1 | 87% | 13% | 0% |
| N#Cc1ccc(-c2ccc(C(=O)NCCCCN3CCC(n4cnc5ccccc54)CC3)cc2)cc1 | 94% | 2% | 15% |
| COc1ccc(CNCc2cccc(-c3ccc(-c4nc5cccc(C)c5[nH]4)cc3)c2)cc1.O=C(O)C(F)(F)F | 100% | 70% | 23% |
| Cc1[nH]c(C)c(-c2ccc(-c3ccc(OC(F)(F)F)cc3)nc2)c(=O)c1Cl | 95% | 95% | 11% |
| CC1(C)N=C(N)N=C(N)N1OCCCOc1cc(Cl)c(Cl)cc1Cl.Cl | 95% | 95% | 60% |
| Clc1cc(Cl)c2cc(CN[C@H]3CCC[C@@H]3CNc3nc4ccccc4[nH]3)[nH]c2c1 | 99% | 58% | 85% |
| CCCCCc1cc(OCCN(C)C)cc2c1C(=O)CC(C)(C)O2.Cl | 98% | 0% | 5% |
| COC(=O)C1=CNC=C(C(=O)OC)C1c1ccc(Cl)c([N+](=O)[O-])c1 | 93% | 79% | 0% |
| COc1ccc(CNCCCCCCCNCc2ccc(Cl)c(Cl)c2)cc1Cl | 90% | 18% | 27% |
| CCOc1ccc2[nH]c(C)cc(=NN=Cc3ccccc3Cl)c2c1 | 100% | 100% | 11% |
| CCOc1ccccc1CCNCC1CCN(CC2CCCCC2)CC1.O=C(O)C(F)(F)F | 84% | 59% | 35% |
| CCCc1cc(NC2CCN(C)CC2)nc(Nc2ccc(C)cc2)n1 | 100% | 20% | 25% |
| COc1ccc2nccc(N(C)CC3(O)CCN(CCc4ccc5c(c4)OCCO5)CC3)c2n1.Cl | 100% | 96% | 15% |

| Compound | Inhibition (Plasmodium falciparum [1]) | Inhibition (Plasmodium falciparum [2]) | Inhibition (HepG2) |
| --- | --- | --- | --- |
| O=C(O)C(F)(F)F.O=S(=O)(NC1CCN(c2ccnc3cc(Cl)ccc23)C1)c1cccc(F)c1 (stereo unspecified) | 98% | 88% | 19% |
| CC(C)c1ncc(-c2ccncc2)c(C2CCC(CNC(=O)c3cccnc3)CC2)n1 (stereo unspecified) | 89% | 88% | 0% |
| Cc1nc(C)c(-c2ccc(C(=O)c3ccc(Cl)cc3)cc2)c(O)c1Cl | 98% | 95% | 0% |
| Cn1nc(-c2ccc(Cl)cc2)c2cc(C(=O)NCCN3CCOCC3)sc21 | 97% | 29% | 21% |
| COc1ccc(C(=O)Nc2ccc3nc(N4CCCCC4)cc(C)c3c2)cc1[N+](=O)[O-] | 96% | 7% | 17% |
| Cl.NC1=NC(c2ccccc2)N(c2ccccc2)C(N)=N1 (stereo unspecified) | 96% | 85% | 0% |
| Cn1cc(C2CCN(CCCCNC(=O)c3ccc(C(=O)Nc4ccc(C#N)cc4)cc3)CC2)c2ccccc21 | 100% | 58% | 16% |
| Cc1nc2nc(N)nc(N)c2c(C)c1Cc1ccccc1I.Cl | 96% | 0% | 63% |
| c1cncc(Oc2ccc(Nc3ccnc4cc(-c5cccc(CN6CCOCC6)c5)ccc34)cc2)c1 | 100% | 100% | 14% |
| COc1cccc(CNC[C@@H](O)[C@H](Cc2ccccc2)NC(=O)c2cc(NC(C)C)cc(N3CCCCS3(=O)=O)c2)c1.O=CO | 89% | 97% | 1% |
| O=C(Nc1ccc(Cl)c(Cl)c1)N[C@H]1CCN(CCCCCNC(=O)C2CC2c2ccc(Cl)c(Cl)c2)C1 (stereo partly specified) | 93% | 8% | 42% |
| Cc1cccc2nc(-c3ccc(-c4cccc(NC(=O)Nc5ccccc5)c4)cc3)[nH]c12 | 100% | 14% | 18% |
| CCCCc1cc(=O)oc2cc(C)cc(OCc3ccccc3F)c12 | 92% | 78% | 8% |
| CCNc1cc(C(=O)N[C@@H](Cc2ccccc2)[C@H](O)CN[C@H](C)c2ccccc2)cc(N2CCCC2=O)c1 | 97% | 99% | 0% |
| CN1CCN(CCCN(Cc2ccc(-c3cccc(CNCc4ccc5c(c4)OCO5)c3)cc2)C(=O)NC2CCCCC2)CC1.O=C(O)C(F)(F)F | 95% | 92% | 31% |
| N#Cc1ccc(/C=C/C(=O)NCCCCCN2CCCN(C(=O)Nc3ccc(Cl)c(C(F)(F)F)c3)CC2)cc1 | 98% | 13% | 28% |
| O=C(O)C(F)(F)F.c1ccc(CN2CCC(NCc3ccc(-c4ccc(CNCc5cccnc5)cn4)cc3)CC2)cc1 | 97% | 13% | 0% |
| COc1cc(NC(=O)Nc2cc(C)nc3ccccc23)cc(OC)c1 | 100% | 57% | 5% |
| CC(C)c1ccc(CN2CCC(CNC(=O)c3cc(-c4ccc(N(C)C)cc4)cs3)C2)cc1.O=C(O)C(F)(F)F (stereo unspecified) | 83% | 32% | 36% |
| COc1cc(OC)cc(C(=O)N2CCOC(CCN3CCC(c4ccccc4)CC3)(c3ccc(Cl)c(Cl)c3)C2)c1 (stereo unspecified) | 85% | 61% | 13% |
| O=C(NC1CCN(Cc2ccccc2)CC1)c1ccc(-c2nc3cc(Cl)c(Cl)cc3[nH]2)s1 | 100% | 99% | 17% |

| Compound | Inhibition (Plasmodium falciparum [1]) | Inhibition (Plasmodium falciparum [2]) | Inhibition (HepG2) |
| --- | --- | --- | --- |
| CN1CCC(N2CCN(CCOc3cc(NC(=O)/C=C/c4ccccc4Cl)ccc3Br)CC2)CC1.O=C(O)C(=O)O | 100% | 99% | 36% |
| Cc1cc(S(=O)(=O)N2CCCCC(c3ccc(C(F)(F)F)cc3)=N2)c(Cl)cc1Cl | 97% | 97% | 17% |
| Brc1cccc(Nc2nccc(Nc3ccc(Oc4ccccc4)cc3)n2)c1.Cl | 89% | 5% | 0% |
| O=C(Nc1cccc(N2CCC(NCCCn3ccnc3)CC2)c1)c1cccc(C(F)(F)F)c1 | 100% | 2% | 8% |
| COc1cccc(CN2CCC(N3CCc4cc(NC(=O)c5cc(C)on5)ccc43)C2)c1OC (stereo unspecified) | 93% | 92% | 9% |
| Cc1cc(N[C@@H](Cc2ccccc2)C(=O)Nc2ccccc2)nc(NCCc2cccnc2)n1.O=C(O)C(F)(F)F | 95% | 57% | 32% |
| CC(C)CNCc1ccc(-c2cccc(-c3nc4ccccc4[nH]3)c2)cc1.O=C(O)C(F)(F)F | 99% | 98% | 53% |
| CN(C)S(=O)(=O)c1ccc(N2CCN(CCC3(c4cccc(F)c4)CCN(C(=O)C(C)(C)C)CC3)CC2)c2nonc12 | 91% | 85% | 8% |
| COCCn1c(C)nc2ccccc2c1=O | 89% | 67% | 0% |
| CO/C(=C\C=C\c1cc2cc(Cl)c(Cl)cc2[nH]1)C(=O)NCCCN1CC(C)N(C)CC1C (stereo unspecified) | 92% | 73% | 38% |
| O=C(Nc1ccc(-c2nc3ccccc3[nH]2)cc1)c1ccc(-c2cccc([N+](=O)[O-])c2)o1 | 100% | 97% | 47% |
| CC(C)COc1ccc(Cl)cc1Cc1nc(-c2nc3ccc(N4CCN(C)CC4)nc3[nH]2)cs1.Cl | 99% | 27% | 29% |
| CN1CCC(Oc2cc(NC(=O)Nc3ccc(-c4ccncc4)c(Cl)c3)ccc2Cl)CC1 | 99% | 100% | 23% |
| Cc1cc(N[C@@H](Cc2ccccc2)C(=O)NCCc2ccccc2)nc(NCc2ccccc2C)n1.O=C(O)C(F)(F)F | 99% | 85% | 37% |
| CCOC(=O)C1CCN(CCCNC(=O)/C(=C/C=C/c2cc3cc(Cl)c(Cl)cc3[nH]2)OC)CC1 | 87% | 78% | 23% |
| Cn1ccnc1CNC(=O)c1ccc(-c2cccc(-c3nc4cc(C(F)(F)F)ccc4[nH]3)c2)cc1 | 100% | 80% | 20% |
| NS(=O)(=O)c1cncc(-c2ccc3nccc(-c4cn[nH]c4)c3n2)c1 | 99% | 100% | 33% |
| CCNc1cc(C(=O)N[C@@H](Cc2ccccc2)[C@H](O)CNC(CC)c2cccc(Cl)c2)cc(N2CCCC2=O)c1.Cl (stereo partly specified) | 97% | 99% | 12% |
| N#Cc1ccccc1S(=O)(=O)N1CCCC(CNC(=O)[C@H](CC2CCCCC2)NC(=O)c2cc3ccccc3s2)C1 (stereo partly specified) | 97% | 92% | 9% |
| NC1=Nc2ccc(Cl)cc2C1(O)c1ccccc1 (stereo unspecified) | 100% | 51% | 0% |
